Source: PubChem BioAssay (NCI)
The panel holds about 79,000 compounds, 15% with a hit somewhere; the sample as a whole holds those more often. Activity calls are given as the source filed them. No stated cut-off is given here; in the data, active means growth inhibition above about 70%; inactive means the rest.

What was measured:
[1] = NCI Yeast Anticancer Drug Screen. Data for the rad50 strain (AID 155);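 further: 0% = growth of vehicle-only cultures of the same strain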; details: S. cerevisiae rad50 strain growth inhibition, active compounds read high
Summary of the method: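 Yeast carrying a defined DNA repair defect were exposed to test compounds, and growth was compared with vehicle-treated controls to give percent inhibition.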

[2] = NCI Yeast Anticancer Drug Screen. Data for the mec2-1 strain (AID 157); details: S. cerevisiae mec2-1 strain, active compounds read high
Summary of the method: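 Each compound was tested on mec2-1 yeast, a strain altered in DNA damage repair or cell cycle control. Growth inhibition is reported relative to vehicle.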

[3] = NCI Yeast Anticancer Drug Screen. Data for the sgs1 mgt1 strain (AID 161);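 further: 0% = growth of cultures given vehicle only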; details: S. cerevisiae sgs1 mgt1 strain, active compounds read high
Summary of the method: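 Read-out: growth inhibition vs vehicle controls. Cells: mutant yeast strain deficient in DNA damage repair.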

[4] = NCI Yeast Anticancer Drug Screen. Data for the cln2 rad14 strain (AID 165);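 further: 0% = growth equal to vehicle treated cultures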; details: S. cerevisiae cln2 rad14 strain, active compounds read high
Summary of the method: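 Test compounds were added to cln2 rad14 yeast cultures; inhibition of growth was then determined by comparison with vehicle treatment.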

[5] = NCI Yeast Anticancer Drug Screen. Data for the bub3 strain (AID 167); details: S. cerevisiae bub3 mutant strain, active compounds read high
Summary of the method: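 Compounds were applied to a genetically altered yeast strain carrying a cell-cycle control defect. Growth inhibition was scored against vehicle-treated controls.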

[6] = NCI Yeast Anticancer Drug Screen. Data for the mlh1 rad18 strain (AID 175); details: S. cerevisiae mlh1 rad18 strain growth inhibition, active compounds read high
Summary of the method: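 Inhibition values reflect reduced growth of mutant yeast versus vehicle-treated controls following compound exposure; the mutations affect DNA damage repair.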

[7] = at 5.0 µM (retest, dose inferred, filed as 0.5)
[8] = at 50.0 µM (retest, dose inferred, filed as 5.0)

Measured: growth inhibition

CC1C(=O)C(Br)CC2C1(C)CCC1C2(C)CCC2(C)C3CC(C)(C)CCC3(C)CCC12C (stereo not given)
active: [5]; at 50.0 µM 85%
inactive: [1]; [7] 6% | [1]; [8] -1% | [1]; at 50.0 µM 25.7% | [2]; [7] 5% | [2]; [8] 3% | [2]; at 50.0 µM 6.25% | [3]; [7] 8% | [3]; [8] -13% | [3]; at 50.0 µM 4.2% | [4]; [7] 7% | [4]; [8] 6% | [4]; at 50.0 µM 64.5% | [5]; [7] 6% | [5]; [8] 5% | [6]; [7] -2% | [6]; [8] 0% | [6]; at 50.0 µM 0.3%

S=C(SSSSC(=S)N1CCCCC1)N1CCCCC1
inactive: [1]; [7] 45% | [1]; at 50.0 µM 66.8% | [2]; [7] 39% | [2]; at 50.0 µM 19.9% | [3]; [7] 39% | [3]; at 50.0 µM 43.1% | [4]; [7] 39% | [4]; at 50.0 µM 9.35% | [5]; [7] 40% | [6]; [7] 57%
active: [1]; [8] 92% | [2]; [8] 95% | [3]; [8] 96% | [4]; [8] 94% | [5]; [8] 95% | [5]; at 50.0 µM 73.5% | [6]; [8] 93% | [6]; at 50.0 µM 81%

COc1ccc(SC2=C(N(C)C(C)=O)C(=O)c3ccccc3C2=O)cc1
active: [1]; [7] 98% | [1]; [8] 99% | [1]; at 50.0 µM 99.5% | [2]; [7] 97% | [2]; [8] 100% | [2]; at 50.0 µM 99.7% | [3]; [7] 97% | [3]; [8] 100% | [3]; at 50.0 µM 99.7% | [4]; [7] 95% | [4]; [8] 99% | [4]; at 50.0 µM 99.7% | [5]; [7] 99% | [5]; [8] 99% | [5]; at 50.0 µM 99.6% | [6]; [7] 98% | [6]; [8] 99% | [6]; at 50.0 µM 99.6%

NC(=S)C1CCC(C2CCCCC2)CC1 (stereo not given)
inactive: [1]; [7] 5% | [2]; [7] 14% | [3]; [7] 13% | [4]; [7] -4% | [5]; [7] 13% | [6]; [7] 21%
active: [1]; [8] 97% | [1]; at 50.0 µM 96.5% | [2]; [8] 96% | [2]; at 50.0 µM 94.8% | [3]; [8] 97% | [3]; at 50.0 µM 97.2% | [4]; [8] 94% | [4]; at 50.0 µM 83.5% | [5]; [8] 97% | [5]; at 50.0 µM 96.3% | [6]; [8] 97% | [6]; at 50.0 µM 95.8%

CN(C)CCCNc1ccc(O)c2c1C(=O)c1ccccc1C2=O
active: [1]; [7] 93% | [1]; [8] 99% | [1]; at 50.0 µM 89.9% | [2]; [7] 95% | [2]; [8] 99% | [2]; at 50.0 µM 87.8% | [3]; [7] 96% | [3]; [8] 99% | [3]; at 50.0 µM 88.2% | [4]; [8] 98% | [5]; [7] 92% | [5]; [8] 98% | [5]; at 50.0 µM 89.7% | [6]; [7] 97% | [6]; [8] 99% | [6]; at 50.0 µM 89.6%
inactive: [4]; [7] 32% | [4]; at 50.0 µM 67%

COC(=O)C1(C)CCc2c(ccc3cccc(OC)c23)C1=O (stereo not given)
inactive: [1]; [7] 0% | [1]; at 50.0 µM 1.65% | [2]; [7] 0% | [2]; at 50.0 µM 21% | [3]; [7] 2% | [3]; at 50.0 µM 66.9% | [4]; [7] -9% | [4]; at 50.0 µM -3.75% | [5]; [7] 20% | [6]; [7] 1% | [6]; at 50.0 µM 44.5%
active: [1]; [8] 99% | [2]; [8] 98% | [3]; [8] 98% | [4]; [8] 97% | [5]; [8] 99% | [5]; at 50.0 µM 86.8% | [6]; [8] 99%

CCCCCCCCCCCCSC(=NCC)NCC
inactive: [3]; at 50.0 µM 48.8% | [4]; [7] 59%
active: [1]; [7] 89% | [1]; [8] 99% | [1]; at 50.0 µM 99.6% | [2]; [7] 79% | [2]; [8] 100% | [2]; at 50.0 µM 99.8% | [3]; [7] 98% | [3]; [8] 100% | [4]; [8] 99% | [4]; at 50.0 µM 99.1% | [5]; [7] 96% | [5]; [8] 100% | [5]; at 50.0 µM 99.6% | [6]; [7] 89% | [6]; [8] 99% | [6]; at 50.0 µM 99.5%

COc1ccc(CCCCC(=O)O)cc1O
inactive: [1]; [7] -155% | [1]; [8] -161% | [1]; at 50.0 µM 40.9% | [2]; [7] -52% | [2]; [8] -54% | [2]; at 50.0 µM 14.1% | [3]; [7] -56% | [3]; [8] -65% | [3]; at 50.0 µM 29.9% | [4]; [7] -57% | [4]; [8] -55% | [4]; at 50.0 µM 61.9% | [5]; [7] -69% | [5]; [8] -80% | [5]; at 50.0 µM 2.5% | [6]; [7] -117% | [6]; [8] -117% | [6]; at 50.0 µM 28.4%

O=[N+]([O-])c1ccc2c(c1)/C(=N/O)c1ccccc1-2
inactive: [1]; [7] 21% | [1]; [8] 49% | [2]; [7] 0% | [2]; [8] 7% | [2]; at 50.0 µM 28.4% | [3]; [7] 4% | [3]; [8] 20% | [3]; at 50.0 µM 70% | [4]; [7] -10% | [4]; [8] 4% | [4]; at 50.0 µM 46.2% | [5]; [7] 8% | [5]; [8] 29% | [5]; at 50.0 µM 18.8% | [6]; [7] 19% | [6]; [8] 38%
active: [1]; at 50.0 µM 88.3% | [6]; at 50.0 µM 81%

N/C(=N\OC1(c2ccccc2)OC(=O)C(=O)/C1=C(/O)c1ccccc1)c1ccccc1 (stereo not given)
active: [1]; [8] 97% | [1]; at 50.0 µM 98% | [2]; [8] 89% | [2]; at 50.0 µM 98.5% | [3]; [8] 87% | [3]; at 50.0 µM 96.6% | [4]; [8] 75% | [4]; at 50.0 µM 78% | [5]; [8] 94% | [5]; at 50.0 µM 98.2% | [6]; [8] 92% | [6]; at 50.0 µM 98.3%
inactive: [1]; [7] 10% | [2]; [7] 8% | [3]; [7] 13% | [4]; [7] 0% | [5]; [7] 7% | [6]; [7] 4%
